# Test results from PubChem BioAssay.
# The source made the active and inactive calls.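 Rule for the calls, unless noted: active = compound that reduces growth-factor-driven endothelial tube area in a mixed cell culture, no cutoff stated; inactive = the rest.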
# Experiment: growth inhibition of GSK3B-pretreated HCT116 cells – cell-based, CellTiter-Glo, 0.2 to 20 µM (AID 1117336;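 active = compounds lowering colon cancer cell viability after pretreatment blocking the GSK3B kinase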)
# Details: HCT116 viability after GSK3B inhibitor, at 20 µM, stronger effect = higher value
row,SMILES,viability decrease
1,CCC1=C(C)CN(C(=O)NCCc2ccc(S(=O)(=O)NC(=O)NC3CCC(C)CC3)cc2)C1=O (stereo not drawn),34.1% (inactive)
2,Nc1nc2c(ncn2CCC(CO)CO)c(=O)[nH]1,0.03% (inactive)
3,Cn1nnc2c(C(N)=O)ncn2c1=O,-10.2% (inactive)
4,Nc1ccc(O)c(C(=O)O)c1,2.55% (inactive)
5,CC1CCN(CCCC(=O)c2ccc(F)cc2)CC1,5.7% (inactive)
6,COC(=O)C1=C(C)NC(C)=C(C(=O)OC(C)C)C1c1cccc2nonc12 (stereo not drawn),-4.5% (inactive)
7,OCCOCCN1CCN(C2=Nc3ccccc3Sc3ccccc32)CC1,-12.8% (inactive)
8,Nc1nc(N)nc(-c2cc(Cl)ccc2Cl)n1,20.3% (inactive)
9,CCc1c2c(nc3ccc(OC(=O)N4CCC(N5CCCCC5)CC4)cc13)-c1cc3c(c(=O)n1C2)COC(=O)[C@]3(O)CC,67.4% (active)
10,COc1ccc(C2CNC(=O)C2)cc1OC1CCCC1 (stereo not drawn),23.9% (inactive)
11,CN1CCCCC1CCN1c2ccccc2Sc2ccc(S(C)=O)cc21 (stereo not drawn),51% (active)
12,O=C(O)/C=C/c1ccc(Cn2ccnc2)cc1,-15.3% (inactive)
13,COc1ccc2nc(S(=O)Cc3ncc(C)c(OC)c3C)[nH]c2c1 (stereo not drawn),13.3% (inactive)
14,CCN1CCCC1CNC(=O)c1cc(S(=O)(=O)CC)c(N)cc1OC (stereo not drawn),-1.8% (inactive)
15,CCOC(=O)OC(C)OC1=C(C(=O)Nc2ccccn2)N(C)S(=O)(=O)c2ccccc21 (stereo not drawn),5.8% (inactive)
16,O=C(NCCO[N+](=O)[O-])c1cccnc1,-0.2% (inactive)
17,CC[N+](C)(CC)CCOC(=O)C(O)(c1ccccc1)C1CCCCC1 (stereo not drawn),-16.6% (inactive)
18,CNS(=O)(=O)Cc1ccc2[nH]cc(CCN(C)C)c2c1,-2.3% (inactive)
19,CCc1nn(CCCN2CCN(c3cccc(Cl)c3)CC2)c(=O)n1CCOc1ccccc1,67.2% (active)
20,OCc1cc(C(O)CNCCCCCCOCCCCc2ccccc2)ccc1O (stereo not drawn),-73.1% (inactive)

# Experiment: inhibition of endothelial tube formation, primary screen, imaging, VEGF stimulated, CD31 staining, tube area, NPC library (AID 1117340)
# Details: VEGF-stimulated ADSC/ECFC co-culture, at 10 µM, stronger effect = higher value
row,SMILES,tube area decrease
1,CCOC(=O)C1=C(C)NC(C)=C(C(=O)OC)C1c1cccc(Cl)c1Cl (stereo not drawn),58.1% (active)
2,O=C(NCCN1CCOCC1)c1ccc(Cl)cc1,6% (inactive)
3,CCOc1cc(CC(=O)N[C@@H](CC(C)C)c2ccccc2N2CCCCC2)ccc1C(=O)O,-11.3% (inactive)
4,COCCCC/C(=N\OCCN)c1ccc(C(F)(F)F)cc1,-2.4% (inactive)
5,COc1ccccc1N1CCN(CC(O)COc2cccc3ccccc23)CC1 (stereo not drawn),35.4% (inactive)
6,CC(C)NCC(O)COc1ccc(CCOCC2CC2)cc1 (stereo not drawn),26% (inactive)
7,COc1cc2nc(N3CCN(C(=O)C4CCCO4)CC3)nc(N)c2cc1OC (stereo not drawn),9.3% (inactive)
8,c1cnc(N2CCN(Cc3ccc4c(c3)OCO4)CC2)nc1,-4.5% (inactive)
9,CCOC(=O)c1ncn2c1CN(C)C(=O)c1cc(F)ccc1-2,-3.4% (inactive)
10,CC(C)NCC(O)COc1ccc(COCCOC(C)C)cc1 (stereo not drawn),-2.7% (inactive)
11,CN1CCC(=C2c3ccccc3C=Cc3ccccc32)CC1,43.3% (active)
12,Cc1ncc([N+](=O)[O-])n1CC(O)CCl (stereo not drawn),-4.9% (inactive)
13,CCc1oc2ccccc2c1C(=O)c1cc(Br)c(O)c(Br)c1,101% (active)
14,O=C(CCNNC(=O)c1ccncc1)NCc1ccccc1,-20.5% (inactive)
15,Oc1ccc(C2CNCCc3c2cc(O)c(O)c3Cl)cc1 (stereo not drawn),42.2% (active)
16,O=C1CC2(CCCC2)CC(=O)N1CCCCN1CCN(c2ncccn2)CC1,-1.5% (inactive)
17,Cc1cccc(C)c1OCC(C)N (stereo not drawn),-2% (inactive)
18,CN1CCC(=C2c3ccccc3CC(=O)c3sccc32)CC1,-3.1% (inactive)
19,CCC1=C(C)CN(C(=O)NCCc2ccc(S(=O)(=O)NC(=O)NC3CCC(C)CC3)cc2)C1=O (stereo not drawn),-7.2% (inactive)

row,SMILES,tube area decrease
1,Nc1nc2c(ncn2CCC(CO)CO)c(=O)[nH]1,11.3% (inactive)
2,Cn1nnc2c(C(N)=O)ncn2c1=O,26.7% (inactive)
3,Nc1ccc(O)c(C(=O)O)c1,-5.5% (inactive)
4,CC1CCN(CCCC(=O)c2ccc(F)cc2)CC1,10.4% (inactive)
5,COC(=O)C1=C(C)NC(C)=C(C(=O)OC(C)C)C1c1cccc2nonc12 (stereo not drawn),13.7% (inactive)
6,OCCOCCN1CCN(C2=Nc3ccccc3Sc3ccccc32)CC1,18.9% (inactive)
7,Nc1nc(N)nc(-c2cc(Cl)ccc2Cl)n1,-11.3% (inactive)
8,CCc1c2c(nc3ccc(OC(=O)N4CCC(N5CCCCC5)CC4)cc13)-c1cc3c(c(=O)n1C2)COC(=O)[C@]3(O)CC,97.9% (active)
9,COc1ccc(C2CNC(=O)C2)cc1OC1CCCC1 (stereo not drawn),1.1% (inactive)
10,CN1CCCCC1CCN1c2ccccc2Sc2ccc(S(C)=O)cc21 (stereo not drawn),16.9% (inactive)
11,O=C(O)/C=C/c1ccc(Cn2ccnc2)cc1,3% (inactive)
12,COc1ccc2nc(S(=O)Cc3ncc(C)c(OC)c3C)[nH]c2c1 (stereo not drawn),29.3% (inactive)
13,CCN1CCCC1CNC(=O)c1cc(S(=O)(=O)CC)c(N)cc1OC (stereo not drawn),-11.8% (inactive)
14,CCOC(=O)OC(C)OC1=C(C(=O)Nc2ccccn2)N(C)S(=O)(=O)c2ccccc21 (stereo not drawn),-1.1% (inactive)
15,O=C(NCCO[N+](=O)[O-])c1cccnc1,-25.1% (inactive)
16,CC[N+](C)(CC)CCOC(=O)C(O)(c1ccccc1)C1CCCCC1 (stereo not drawn),-4.7% (inactive)
17,CNS(=O)(=O)Cc1ccc2[nH]cc(CCN(C)C)c2c1,15.1% (inactive)
18,CCc1nn(CCCN2CCN(c3cccc(Cl)c3)CC2)c(=O)n1CCOc1ccccc1,30.7% (inactive)
19,OCc1cc(C(O)CNCCCCCCOCCCCc2ccccc2)ccc1O (stereo not drawn),27.2% (inactive)
